# Unmarked numbers belong to inactive results.
# Legend:
# Settings in all cases: 60 µM; 5 days; temperature: 20 °C
# Meloidogyne hapla J2 = assay: proportion of mobile M. hapla J2 relative to DMSO control (fraction of DMSO control); higher = more viable, less nematicidal, active = 0.7 or less
# How it was run: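 Compound was pinned to 60 µM final (0.6% v/v DMSO) into 96-well wells, each holding about 25 M. hapla J2 in distilled water. Plates were sealed and shaken for 5 days at 20 °C and 200 rpm, then given 2 µL 1 M NaOH per well. Microscopic mobility scores were normalised to the mean of the plate's own DMSO wells, eight per plate, with two biological replicates averaged.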
# [1] = test system: Caenorhabditis elegans dauer (daf-2(e1370)); assay: proportion of mobile C. elegans dauer larvae relative to DMSO control (fraction of DMSO control); higher = more viable, less nematicidal, active = 0.63 or less; extreme values may be limits of the assay
# How it was run: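 Compound was added by pinning to 60 µM final, giving 0.6% v/v DMSO, in 96-well plates containing about 20 C. elegans dauers per well in liquid NGM. These dauers came from synchronized larvae held on MYOB plates with E. coli OP50 for 48 h at 25 °C. Plates were sealed and shaken at 200 rpm at 20 °C for 5 days. Under a dissection microscope, the proportion of mobile worms was scored relative to DMSO wells, and two biological replicates were averaged.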
# Ditylenchus dipsaci = assay: proportion of mobile D. dipsaci (mixed stage) relative to DMSO control (fraction of DMSO control); higher = more viable, less nematicidal, active = 0.86 or less; extreme values may be limits of the assay
# How it was run: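 Mobility values are relative to DMSO controls and are averages of two biological replicates. For each well of a 96-well plate, about 20 D. dipsaci worms, grown on pea plants in Gamborg B-5 agar and funnel-extracted into water, were dispensed in distilled water. Plates received pinned compound at 60 µM final with 0.6% v/v DMSO and were sealed and shaken at 200 rpm for 5 days at 20 °C before 2 µL 1 M NaOH was added and mobile worms were scored by microscope.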
SMILES,proportion of mobile M. hapla J2 (Meloidogyne hapla J2),proportion of mobile C. elegans dauer larvae [1],proportion of mobile D. dipsaci (Ditylenchus dipsaci)
CCOc1ccc(-c2nc(-c3ccccc3)no2)cc1,0.922,1,1
Cc1cc(C)nc(SCc2nc(-c3ccccc3)no2)n1,1.05,1,1
Cc1ccc(OCc2nc(-c3ccccc3Cl)no2)cc1C,1.04,1,1
CC(=O)Nc1ccc(-c2nc(-c3ccccc3)no2)cc1,0.961,1,1
Cc1ccc(C(=O)Nc2ccccc2-c2nc(-c3ccncc3)no2)cc1C,1.06,1,1
COc1ccc(-c2nnc(SCC(=O)Nc3ccc(Br)cc3C(C)C)o2)cc1,1,1,1
CC1CCN(C(=O)CSc2nnc(-c3cc4ccccc4o3)o2)CC1,0.996,1,1
CC(C)(C)NC(=O)c1ccccc1-c1nc(-c2ccccc2)no1,0.886,1,1
COc1ccc(CCC(=O)Nc2ccc(-c3noc(-c4ccccc4C)n3)cc2)cc1,0.791,1,1
COc1ccccc1-c1nnc(SCC(=O)OCc2ccccc2)o1,0.978,1,1
COc1ccc(-c2noc(COc3ccc(C)cc3C)n2)cc1,0.93,1,1
Clc1ccccc1OCc1nc(-c2ccccn2)no1,1,1,1
CCn1c(SCc2nnc(-c3ccccc3)o2)nnc1-c1ccco1,0.948,1,1
Cc1cc(C)c(C)c(OCc2nc(-c3cccnc3)no2)c1,0.58 (active),1,1
COc1cccc(-c2noc(COc3ccccc3Cl)n2)c1,0.998,1,1
COc1cccc(-c2noc(COc3cc(C)ccc3C)n2)c1,0.873,1,1
Cc1ccc(-c2nc(-c3cccc(C)c3)no2)cc1,0.87,1,1
Cc1ccc(C(=O)CSc2nnc(-c3ccco3)o2)o1,0.906,1,1
O=C(CSc1nnc(-c2ccco2)o1)Nc1ccc(F)cc1,0.939,1,1
COc1ccccc1-c1nnc(SCC(=O)Nc2ccc(C)cc2)o1,1.03,1,0.885

SMILES,proportion of mobile M. hapla J2 (Meloidogyne hapla J2),proportion of mobile C. elegans dauer larvae [1],proportion of mobile D. dipsaci (Ditylenchus dipsaci)
Cn1c(SCc2nc(-c3ccccc3)no2)nnc1-c1ccco1,0.98,1,1
Clc1ccc(-c2nnc(SCc3ccccc3)o2)c(Cl)c1,0.957,1,1
Clc1cc(Br)ccc1OCc1nc(-c2ccccn2)no1,1.01,1,1
COc1nc(C)ccc1-c1noc(-c2ccccc2C)n1,0.668 (active),1,1
COc1ccc(-c2nnc(SCc3ccccc3C)o2)cc1,0.942,1,1
CC(C)CCC(=O)Nc1ccccc1-c1nc(-c2ccccn2)no1,1.03,1,1
CCCOc1ccc(-c2nc(-c3ccncc3)no2)cc1,0.85,0.5 (active),1
COc1ccccc1OCc1nc(-c2ccc(Br)cc2)no1,1.04,1,1
Cc1ccc(-c2nc(-c3ccc(C(F)(F)F)cc3)no2)cc1,0.952,0.5 (active),1
Cn1c(SCc2nc(-c3cccs3)no2)nnc1-c1ccco1,0.932,1,1
CNC(=O)c1ccccc1-c1nc(-c2ccccc2Cl)no1,1,1,1
Brc1ccc(OCc2nc(-c3cccs3)no2)cc1,0.963,1,1
COc1nc(-c2ccc(C)cc2)ccc1-c1noc(-c2cccc(C)c2)n1,0.949,1,1
O=C(CSc1nnc(-c2ccccc2)o1)NC1CC2CCC1C2 (configuration not stated),0.795,1,1
Clc1cc(Cl)c(OCc2nc(-c3ccncc3)no2)cc1Cl,0.713,1,1
O=C(CSc1nnc(-c2ccco2)o1)Nc1ccc(Br)cn1,0.756,1,1
Cc1ccc(-c2nc(-c3ccccc3Br)no2)cc1,0.962,1,1
COc1ccccc1OCc1nc(-c2cccc(Br)c2)no1,0.499 (active),1,1
C=CCOc1ccc(-c2nc(-c3cccnc3)no2)cc1,0.965,0.5 (active),0.5 (active)
